Data reported in PubChem BioAssay AID1455 (National Center for Advancing Translational Sciences (NCATS), 2008).
Inconclusive results are not listed. A number with no mark means an inactive call. Active and inactive are the calls of the source. Calls come from the whole dose curve; as a rule, active = well fitted inhibition curve with a large enough effect; inconclusive = small, poorly fitted or top-dose-only effect; inactive = no such curve, though single readings can be large or run the other way.

Each molecule was assayed against Ubiquitin carboxyl-terminal hydrolase 2 (Homo sapiens) (UniProt O75604) (assay: Confirmation Concentration-response Assay for Inhibitors of Ubiquitin-specific Protease USP2a). Details: USP2 core, Ub-PLA2 coupled fluorescence, NBD C6-HPC; series mostly up to 38.3 µM; activity, negative = inhibition: at the top concentration.
Ubiquitin carboxyl-terminal hydrolase 2 (Homo sapiens), sequence (O75604 whole entry, looked up): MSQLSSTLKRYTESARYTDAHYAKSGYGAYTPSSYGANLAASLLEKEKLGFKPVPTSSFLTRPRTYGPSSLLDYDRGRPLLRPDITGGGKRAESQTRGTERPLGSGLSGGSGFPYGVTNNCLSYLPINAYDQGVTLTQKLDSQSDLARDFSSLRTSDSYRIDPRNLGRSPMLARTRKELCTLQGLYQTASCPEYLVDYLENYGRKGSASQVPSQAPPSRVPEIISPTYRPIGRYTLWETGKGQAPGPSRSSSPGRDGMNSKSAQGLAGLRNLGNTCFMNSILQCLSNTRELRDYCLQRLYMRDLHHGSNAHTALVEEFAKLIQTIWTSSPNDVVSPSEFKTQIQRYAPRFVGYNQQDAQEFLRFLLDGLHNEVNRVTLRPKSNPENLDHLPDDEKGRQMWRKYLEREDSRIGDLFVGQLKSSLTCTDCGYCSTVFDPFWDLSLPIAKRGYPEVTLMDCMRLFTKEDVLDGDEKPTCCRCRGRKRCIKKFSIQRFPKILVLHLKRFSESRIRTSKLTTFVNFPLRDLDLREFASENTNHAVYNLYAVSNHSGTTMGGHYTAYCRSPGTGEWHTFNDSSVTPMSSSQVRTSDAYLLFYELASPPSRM
Excerpt: NIH Molecular Libraries Screening Centers Network [MLSCN] NIH Chemical Genomics Center [NCGC] MLSCN Grant: XO1-MH079852-01 PI Name: Nicholson, Ben. Progenra Inc, Malvern, PA NCGC Assay Overview: Homeostasis of cellular proteins is maintained through a combination of synthesis and degradation. The pathway that accounts for the majority of protein degradation is the ubiquitin-proteasomal pathway. Ubiquitin (Ub) is highly conserved in all cells and the generation of a multi-Ub chain typically targets proteins for degradation by the proteasome. However, ubiquitination is highly reversible and dynamic. Deubiquitination, the reverse process, is catalyzed through the action of enzymes referred to as isopeptidases or deubiquitinating enzymes (DUBs). This group of enzymes is collectively responsible for maintaining adequate pools of free ubiquitin and regulating the ubiquitination status of cellular proteins. The class of DUBs referred to as the ubiquitin-specific proteases (USP) family functions endoproteolytically to cleave Ub chains from a wide range of protein substrates. USP2a deubiquitinates fatty acid synthase (FASN) which has recently been identified as an emerging oncology target. To identify inhibitors of USP2a a cell-free assay was employed. […] The reporter enzyme chosen is phospholipase A2 (PLA2), which has an absolute requirement for a free amino terminus. Thus, fusion of a UBL to the N-terminus of PLA2 inactivates PLA2. When the UBL-PLA2 reporter enzyme is cleaved by USP2, the activated reporter can subsequently act on its substrate, which is the commercially available NBD C6-HPC (Invitrogen). Thus, this coupled assay gives a fluorescent read-out, which is generated through the cleavage of the PLA2 reporter enzyme. The assay, developed by Progenra, Inc. uses Ub-PLA2 and USP2a at near equal and low (nM) amounts and has been licensed for sale by LifeSensors, Inc. as the Ub-IsoPro1 kit.
NCGC Assay Protocol Summary: The assay buffer, prepared fresh at the day of the assay, contains 20mM Tris-HCl pH 8.0, 2mM CaCl2, 2mM beta-Mercaptoethanol, 0.1% DMSO. 3ul of 40nM (20nM final) USP2 core, which is stored on ice, is dispensed into a medium-binding black solid Kalypsys 1,536 well plate using the Kalypsys dispenser. The assay plate is then pinned with 23nL compound with the Kalypsys pintool in columns 5-48. The controls are pinned as follows: column 1&2 two-fold dilutions of 2M NEM in duplicate; column 3 DMSO; column 4 2M NEM (final concentration […]). The assay plate is incubated at RT for 30min. Subsequently, 3uL of 40nM (20nM final) Ub-PLA2 and 40uM (20uM final) NBD C6-HPC (stored on ice and protected from light) were dispensed into the plate using the Kalypsys dispenser. Plates were read immediately (0 Hour) on an Envision (Perkin Elmer) plate reader using the following wavelengths Ex 460nm /Em 535nm. Then, the assay plates were incubated for 2.5 hours and read again on the Envision using the same settings Data were normalized to the to AC100 inhibition (NEM). Concentration-response curves were fitted to the normalized data and the concentration-response curves were then classified based on curve quality (r2), response magnitude and degree of measured activity. The time zero reading was used to flag fluorescence artifacts. Keywords: ubiquitination, deubiquitination, proteases, profluorescent, MLSMR, MLSCN, NIH Roadmap, qHTS, NCGC

Q: For `CCS(=O)(=O)c1nc(S(=O)(=O)c2ccc(C)cc2)c(NCC(C)C)s1`, which Potency is on record?
A: 2.82 µM (active)

Q: `Cc1ccc(-n2nc3c(=O)n(CCCC(=O)NCCc4ccccc4Cl)nc(C)c3c2C)cc1` was tested. Which Potency did it give?
A: 11.2 µM (active)

Q: How did the “activity, negative = inhibition” value turn out when `O=C(CCS(=O)(=O)c1ccccc1)N(Cc1cccnc1)c1nc2c(Cl)cccc2s1` was run?
A: -20.5%

Q: Which “activity, negative = inhibition” value does the source give for `COC(=O)c1c(NC(=O)CS(=O)(=O)c2ccc(C)cc2)sc2c1CCCCC2` here?
A: -4.33%

Q: `COc1ccc(Cl)cc1NC(=O)CSc1nc(=O)[nH]c2c1CCC2` was tested. Which “activity, negative = inhibition” value did it give?
A: -51.2%

Q: With `CCCCCC(=O)N1c2ccccc2C(C)(c2ccccc2)CC1(C)C` (centres undefined) as the molecule, how does the Potency read?
A: 12.6 µM (active)

Q: Which “activity, negative = inhibition” value does the source give for `CCC(C)NC(=O)CSc1nc2cc3c(cc2c(=O)n1Cc1ccc(C(=O)NCCc2ccc(OC)c(OC)c2)cc1)OCO3` (centres undefined) here?
A: 24.3%

Q: `Oc1c(C(Nc2ccccn2)c2ccccc2F)ccc2cccnc12` (centres undefined) was tested. Which “activity, negative = inhibition” value did it give?
A: 48.7%

Q: `COc1ccc(C(=O)/C=C/c2cn(CC(O)CN(CC(C)C)CC(C)C)c3ccccc23)cc1OC` (centres undefined) was tested. Which Potency did it give?
A: 12.6 µM (active)

Q: With `CCOC(=O)C1CCCN(c2c(C(=O)c3ccc(C)cc3)cnc3ccc(OCC)cc23)C1` (centres undefined) as the molecule, how does the Potency read?
A: 3.16 µM (active)

Q: `CCc1ccc(C(=O)c2c(N)c(-c3nc(-c4ccc5c(c4)OCO5)cs3)c3ccccn23)cc1` was tested. Which “activity, negative = inhibition” value did it give?
A: -99.9%

Q: How did the Potency turn out when `Cc1ccc([C@H]2Nc3ccc(S(=O)(=O)Nc4cccc(Cl)c4C)cc3[C@H]3C=CC[C@H]32)cc1` was run?
A: 7.94 µM (active)

Q: With `Cc1cc(C)c2nc(N(Cc3cccnc3)C(=O)CCS(=O)(=O)c3ccccc3)sc2c1` as the molecule, how does the “activity, negative = inhibition” value read?
A: 3.88%

Q: Which Potency does the source give for `Cc1ccc(S(=O)(=O)Cc2nc(-c3ccc(C(=O)NCc4ccccc4F)cc3)oc2C)cc1` here?
A: 14.1 µM (active)
